Results: PubChem BioAssay AID652065 (The Scripps Research Institute Molecular Screening Center, 2013)
In all, about 4,300 compounds went through this assay and about 3,000 (70%) were called active.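 How the source made its calls: active means inhibition above a per-plate cutoff, the mean inhibition of sample wells plus 3 SD (cut at about 35% in these data); inactive means the rest.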 So high a share suggests a set chosen from earlier hits. These entries were drawn from the full list.

Assay: small molecules binding CAG repeat RNA – biochemical, fluorescence, confirmation (AID 652065);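 further: loss of TO-PRO-1 fluorescence as compound displaces dye from 1x1 AA loop RNA; 0% = DMSO only wells and 100% = 100 µM mitoxantrone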
Conditions: r(CAG) RNA repeat, TO-PRO-1 dye displacement fluorescence; at 3 µM; stronger effect = higher value

SMILES | inhibition
CCN(CC)C(=O)CSC(Nc1cccc(F)c1)=C(C#N)C#N | 38.4% (active)
CCc1ccc(OC(C)C(=O)Nc2ccc(S(=O)(=O)Nc3cc(C)on3)cc2)cc1 (stereo not given) | 26.1% (inactive)
Cc1ccc(Nc2nc(-c3ccc(O)cc3O)cs2)nc1 | 23.4% (inactive)
O=C(Nc1nncs1)c1ccccc1NS(=O)(=O)c1cccs1 | 30.2% (inactive)
COc1cc(NC(=O)c2ccccc2NS(=O)(=O)c2ccc(Cl)s2)cc(OC)c1 | 82% (active)
N#Cc1c(NC(=O)C2CC(Cl)=CCC2C(=O)O)sc2c1CCCCC2 (stereo not given) | 38% (active)
C[C@H]([C@@H](O)[C@@H](O)[C@@H](C)C(C)(C)C)[C@H]1CC[C@H]2C3CC[C@H]4C[C@H](OS(=O)(=O)O)[C@@H](OS(=O)(=O)O)C[C@]4(C)[C@H]3CC[C@]12C (stereo not given in full) | 87.8% (active)
Cc1sc2nc(SCC(=O)c3ccc(O)c(O)c3)n(Cc3ccco3)c(=O)c2c1C | 64.2% (active)
COc1ccc(S(=O)(=O)/N=C2\C=C(NS(=O)(=O)c3ccccc3)C(=O)c3ccccc32)cc1 | 85% (active)
O=C(O)c1ccccc1/C=N/Nc1ccc(S(=O)(=O)Nc2ccc(Cl)cc2)cc1[N+](=O)[O-] | 63.4% (active)
Cc1noc(NS(=O)(=O)c2ccc(NC(=O)c3oc4ccc(F)cc4c3C)cc2)c1C | 71.9% (active)
Cc1cc(C)cc(OCC(=O)Nc2cc(NC(=O)COc3cc(C)cc(C)c3)cc(C(=O)O)c2)c1 | 78.6% (active)
Cc1ccc(S(=O)(=O)N2[C@@H](c3ccccc3F)C(C(=O)O)=CC[C@H]2c2ccc(Cl)cc2)cc1 | 64.8% (active)
O=C1/C(=C/c2ccc(F)cc2)SC(=S)N1NS(=O)(=O)c1ccccc1 | 53.6% (active)
Cc1cc(Br)cn2c(Cc3cccc(F)c3)c(-c3cccc(Br)c3)nc12 | 4.39% (inactive)
CC(=O)N(c1ccc2oc(=O)sc2c1)S(=O)(=O)c1ccc(C)cc1 | 5.58% (inactive)
CC(=N\NC(=O)c1cc(Br)ccc1O)/C(=N/O)C(=O)Nc1ccccc1 | 12.1% (inactive)
CC(Oc1ccc2c(-c3ccccc3)cc(=O)oc2c1)C(=O)NC(Cc1c[nH]c2ccccc12)C(=O)O (stereo not given) | 62.4% (active)
CCOC(=O)c1ccccc1N1C(=O)C2Sc3[nH]c(=O)sc3C(/C=C/c3ccccc3)C2C1=O (stereo not given) | 46.1% (active)
COc1ccc(S(=O)(=O)NC(=O)C2(C)CCN2C(=O)c2ccccc2CCc2ccccc2)cc1 (stereo not given) | 34% (inactive)
O=C(N/N=C/c1c(Cl)[nH]c2ccccc12)c1sc2ccccc2c1Cl | 22.9% (inactive)
CCc1nnc(NS(=O)(=O)c2ccc(NC(=S)NC(=O)c3cccs3)cc2)s1 | 46.7% (active)
COc1cc(C2CC(=O)N3CN(Cc4ccccc4)CSC3=C2C#N)ccc1OCc1ccccc1 (stereo not given) | 25.8% (inactive)
CCCCC[C@@H]1C=C(C(=O)O)[C@H](c2ccc(C#N)cc2)N1S(=O)(=O)c1ccc(C)cc1 | 55.7% (active)
O=C(O)c1[nH]c2ccccc2c1C(c1cccc(O)c1)c1c(C(=O)O)[nH]c2ccccc12 | 38.5% (active)
CCn1cc(C(=O)NCC2COc3ccccc3O2)c2cc(OC)c(OC)cc2c1=O (stereo not given) | 3.06% (inactive)
C=CCNc1nc(N)c(C(=C(C#N)C#N)c2ccccc2)s1 | 15.9% (inactive)

SMILES | inhibition
COc1ccc(C(=O)Nc2cccc(/C=C(/CCC(=O)O)c3nc4ccccc4s3)c2)cc1 | 72.8% (active)
Cc1ccc(NC(=S)NNC(=O)CSc2nnc(SCc3ccccc3Cl)s2)cc1 | 48.4% (active)
CCCOc1ccc(Cn2c(O)cc(=O)[nH]c2=O)cc1 | 18.4% (inactive)
COC(=O)c1sc(-c2ccc(C(C)(C)C)cc2)cc1NC(=O)/C=C/C(=O)O | 80% (active)
O=C(COc1ccccc1Cl)Nc1ccc(C(=O)c2ccc(C(=O)O)cc2)cc1 | 27.3% (inactive)
O=C(CCCN1C(=O)/C(=C\c2ccco2)SC1=S)Nc1cccc2ccccc12 | 17% (inactive)
CCOc1ccc(-n2c(SCC(=O)Nc3cc(C(=O)O)ccc3Cl)nc3ccccc3c2=O)cc1 | 52.9% (active)
COc1cccc(-c2coc3cc4oc(=O)c(CC(=O)O)c(C)c4cc23)c1 | 42.7% (active)
COc1ccc(-c2nc3ccc(Br)cn3c2Cc2ccc(C)cc2)cc1OC | 9.11% (inactive)
CN(C)S(=O)(=O)c1cccc(-c2nn(-c3ccccc3)cc2/C=C2\SC(=S)N(CC(=O)O)C2=O)c1 | 88.1% (active)
Cc1cc(OC(C)C(=O)Nc2ccc(S(=O)(=O)Nc3onc(C)c3C)cc2)cc(C)c1Cl (stereo not given) | 62.4% (active)
CCOc1cc(C)ccc1OCc1nnc(SCC(=O)Nc2cccc(C(=O)O)c2)n1-c1ccccc1 | 41.2% (active)
O=C(Nc1ccccc1)Nc1nc2ccccc2s1 | 13.2% (inactive)
COc1ccc(OC)c(NC(=O)CSc2nc(-c3ccccc3)cc(=O)[nH]2)c1 | 24.5% (inactive)
Cc1ccc(Sc2cc(C(=O)c3ccccc3C(=O)O)ccc2[N+](=O)[O-])cc1 | 68.5% (active)
O=C(NNC(=S)NC(=O)c1cn(-c2ccccc2)nc1-c1ccccc1)c1ccncc1 | 54.8% (active)
CC(C)c1ccc(CC(=O)N2CCC2(C)C(=O)NS(=O)(=O)c2ccc(C(C)(C)C)cc2)cc1 (stereo not given) | 70.7% (active)
COc1ccc2[nH]c3c(C)c4cc[n+](C)cc4c(C)c3c2c1 | 47.5% (active)
COc1ccc(C(N)c2csc(NC(=O)Nc3cccc(C(F)(F)F)c3)n2)cc1 (stereo not given) | 25.6% (inactive)
CC(C(=O)Nc1ccc(O)c(C(=O)O)c1)N1C(=O)/C(=C/c2cccs2)SC1=S (stereo not given) | 75.9% (active)
Cc1ccc2nc(N3C(=O)C(O)=C(C(=O)c4ccco4)C3c3cccc(O)c3)sc2c1 (stereo not given) | 73.8% (active)
CCC(C)Cn1c(O)cc2nn(-c3nc4ccccc4s3)c(=O)c-2c1C (stereo not given) | 63.4% (active)
COC(=O)c1ccc(COc2ccc(/C=C/C(=O)c3ccc(OC)c(CSCC(=O)O)c3)cc2OC)cc1 | 66.9% (active)
N#Cc1c(-c2ccccc2)nc(SCc2cccc(C(F)(F)F)c2)[nH]c1=O | 80.3% (active)
CCOC(=O)c1c(NC(=O)C2CC=CCC2C(=O)O)sc(C)c1CC (stereo not given) | 37.1% (active)
Cc1ccc(-n2c(SCC(=O)Nc3ccc(S(=O)(=O)Nc4nccs4)cc3)nnc2-c2cccnc2)cc1 | 58.8% (active)
COc1ccc(Cc2nnc(SCC(=O)Nc3ccc(C)c(Cl)c3)[nH]c2=O)cc1 | 62.5% (active)

SMILES | inhibition
COc1ccc(-c2cc(C(=O)NC(Cc3c[nH]c4ccccc34)C(=O)O)c(C)o2)cc1OC (stereo not given) | 61.4% (active)
CC(C)c1ccc(Nc2nnc(SCC(=O)c3nnc(-c4ccccc4)o3)s2)cc1 | 56.2% (active)
O=C(COC(=O)c1ccc(NS(=O)(=O)c2cccs2)cc1O)Nc1ccc(F)cc1 | 23.1% (inactive)
CCSc1nsc(NC(=O)Nc2cccc(C(C)=O)c2)n1 | 26.3% (inactive)
Cc1ccc(S(=O)(=O)N2[C@@H](c3cccc4ccccc34)C(C(=O)O)=C[C@H]2C(C)(C)C)cc1 | 50.3% (active)
Cc1ccc(C)c(Cn2nnc3c(=O)[nH]c(C(=O)Nc4ccc(F)cc4)nc32)c1 | 43.2% (active)
Cc1ccc(NC(=O)CC2S/C(=N/N=C3\CCCc4ccccc43)NC2=O)cc1 (stereo not given) | 54.7% (active)
O=C(O)c1ccc(NN=CC2=C(N3CCOCC3)/C(=C/c3ccccc3)CC2)cc1 | 70.3% (active)
Cc1ccc(C(C)C)c(OCCSc2nc3ccccc3n2CC(=O)O)c1 | 50.3% (active)
Cc1ccc(-c2csc(C(C#N)=C(O)CN3CCN(C(=O)c4ccco4)CC3)n2)cc1 | 60.2% (active)
Cc1oc2c(F)c(F)c(F)c(F)c2c1S(=O)(=O)Nc1cccc(C(F)(F)F)c1 | 44.5% (active)
CC1(C(=O)NS(=O)(=O)c2ccccc2)CCN1C(=O)Cc1ccc(-c2ccccc2)cc1 (stereo not given) | 34.1% (inactive)
CC(C)=CCCC1(C)C=Cc2c(ccc3c2[nH]c2cc(O)c(C)cc23)O1 (stereo not given) | 30.6% (inactive)
CC(=O)Nc1ccc(-c2csc(NC(=O)Nc3ccccc3)n2)cc1 | 23.1% (inactive)
O=C(Nc1cccc(Cl)c1)Nc1ccccc1NS(=O)(=O)c1cccs1 | 34.4% (inactive)
Cc1ccccc1-n1c(SCC(=O)Nc2cccc3ccccc23)nc(O)cc1=O | 14.2% (inactive)
Oc1c(Cl)cc(Cl)c(Cl)c1Cc1c(O)c(Cl)cc(Cl)c1Cl | 91.4% (active)
NC(=O)c1c(Nc2nc3c(F)cccc3s2)sc2c1CCCC2 | 39.3% (active)
CC(=O)Nc1ccc(S(=O)(=O)Nc2nc(-c3ccc(C(C)(C)C)cc3)cs2)cc1 | 67.6% (active)
Cc1nnc(NC(=O)Nc2ccc(Cl)c(Cl)c2)s1 | 24.5% (inactive)
CN(C(=O)COC(=O)c1cc(-c2ccco2)nc2ccccc12)C1CCS(=O)(=O)C1 (stereo not given) | 27.6% (inactive)
Cc1c(C)c2c(OCC(=O)N[C@@H](C(=O)O)c3ccccc3)cc3c(c2oc1=O)CCC(C)(C)O3 | 46.1% (active)
O=C(O)CCn1cc(/C=C/C(=O)c2ccc(Cl)cc2)c(-c2cccc(Br)c2)n1 | 86.2% (active)
Cc1ccc(-c2nn(-c3ccccc3)cc2/C=C2\SC(=S)N(CCCCCC(=O)O)C2=O)o1 | 56% (active)
O=C1Oc2ccccc2C(=O)/C1=C/c1ccccc1O | 39% (active)
O=C1CC(c2ccccc2)=NN1c1ccc([N+](=O)[O-])cc1 | 23.7% (inactive)
